Values joined by “and” are separate entries in the source; they are usually repeats but may differ in a detail not shown here. Equal values may be shown once. Hit rate of the full screen: of about 5,500 compounds, about 2,000 (36%) were called active. Inconclusive results (about 18%) are left out. Cut-off read from the data, not from the text of the source: active = normalized growth mostly below about 0.91 (no sharp cut-off); inconclusive = no clear call, values can overlap the other calls; inactive = mostly above about 0.92. The list shows a part of the results.
Test: chemical genetic growth profiling, strain panel (AID 1159580);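 note: tested at 20 µM; growth read once vehicle control cultures reached saturation at 30 °C; 1 = growth at the plate median or of vehicle wells; lower values mean less growth of the strain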
Settings: S. cerevisiae deletion strains, growth OD

Measured: normalized growth

CCC1C(=O)OCC1Cc1cncn1C (stereo not given)
inactive: locus YAL013W, strain DEP1, stronger effect = lower value 1.01 and 0.986 | locus YAL021C, strain ccr4, stronger effect = lower value 1.01 | locus YAL026C, strain drs2, stronger effect = lower value 1.01 and 1.02 | locus YAL030W, strain snc1, stronger effect = lower value 1.03 and 1.01 | locus YAL040C, strain CLN3, stronger effect = lower value 1.04 and 1.02 | locus YBL061C, strain skt5, stronger effect = lower value 1.03 and 1.02 | locus YBR009C, strain hhf1, stronger effect = lower value 1.01 and 1 | locus YBR021W, strain FUR4, stronger effect = lower value 0.985 and 1 | locus YBR023C, strain chs3, stronger effect = lower value 1.03 and 1.02 | locus YBR171W, strain sec66, stronger effect = lower value 1.02 and 1.03 | locus YBR229C, strain ROT2, stronger effect = lower value 1.01 | locus YBR231C, strain swc5, stronger effect = lower value 1.02 and 1.01 | locus YBR279W, strain paf1, stronger effect = lower value 1.03 and 1.01 | locus YCL011C, strain gbp2, stronger effect = lower value 1.03 and 1.02 | locus YCL016C, strain dcc1, stronger effect = lower value 1.03 and 1.02 | locus YCL029C, strain bik1, stronger effect = lower value 1.03 and 0.998 | locus YCL061C, strain MRC1 (second series), stronger effect = lower value 1.01 and 0.993 | locus YCL061C, strain MRC1, stronger effect = lower value 1.01 | locus YCL069W, strain vba3, stronger effect = lower value 1.02 and 1.01 | locus YCR088W, strain abp1, stronger effect = lower value 1.02 and 1 | locus YDL005C, strain med2, stronger effect = lower value 1.01 and 1.03 | locus YDL035C, strain GPR1, stronger effect = lower value 1.01 | locus YDL040C, strain nat1, stronger effect = lower value 1.02 and 1.01 | locus YDL074C, strain BRE1, stronger effect = lower value 1.02 and 1.03 | locus YDL101C, strain DUN1, stronger effect = lower value 1.02 | locus YDL134C, strain PPH21, stronger effect = lower value 1.01 and 1.02 | locus YDL185W, strain tfp1, stronger effect = lower value 1.02 and 1 | locus YDL192W, strain arf1, stronger effect = lower value 1.02 and 1 | locus YDR001C, strain nth1, stronger effect = lower value 1.01 and 1 | locus YDR069C, strain doa4, stronger effect = lower value 1.01 and 1.02 | locus YDR101C, strain arx1, stronger effect = lower value 1.02 and 0.975 | locus YDR137W, strain rgp1, stronger effect = lower value 1.05 and 1.1 | locus YDR159W, strain sac3, stronger effect = lower value 1.01 and 1.02 | locus YDR162C, strain NBP2, stronger effect = lower value 1.01 and 1.05 | locus YDR195W, strain ref2 1 and 0.98 | locus YDR297W, strain sur2, stronger effect = lower value 1.02 | locus YDR318W, strain mcm21, stronger effect = lower value 1.03 and 0.997 | locus YDR334W, strain swr1, stronger effect = lower value 1.01 and 1.02 | locus YDR335W, strain msn5, stronger effect = lower value 1.02 | locus YDR363W, strain ESC2, stronger effect = lower value 1.03 and 1.01 | locus YDR388W, stronger effect = lower value 1.02 and 0.992 | locus YDR392W, strain spt3, stronger effect = lower value 0.976 and 0.974 | locus YDR502C, strain sam2, stronger effect = lower value 1.04 and 1.01 | locus YEL003W, strain gim4, stronger effect = lower value 1.01 and 1.02 | locus YEL037C, strain rad23, stronger effect = lower value 1.01 | locus YEL061C, strain CIN8 (second series), stronger effect = lower value 1.02 and 1.03 | locus YEL061C, strain CIN8, stronger effect = lower value 1.01 | locus YER002W, strain NOP16, stronger effect = lower value 1.02 and 0.975 | locus YER015W, strain faa2, stronger effect = lower value 1.02 and 1.01 | locus YER016W, strain bim1, stronger effect = lower value 1.01 | locus YER110C, stronger effect = lower value 1.02 and 0.99 | locus YER111C, strain swi4, stronger effect = lower value 1.02 | locus YER155C, strain BEM2 (second series), stronger effect = lower value 1.01 and 1.03 | locus YER155C, strain BEM2, stronger effect = lower value 0.99 and 1 | locus YER167W, strain BCK2, stronger effect = lower value 1.01 and 1.02 | locus YFR010W, strain ubp6, stronger effect = lower value 1.03 and 1 | locus YGL078C, strain dbp3, stronger effect = lower value 1.01 and 1 | locus YGL086W, strain mad1, stronger effect = lower value 1 and 0.996 | locus YGL167C, strain pmr1, stronger effect = lower value 1.03 | locus YGL173C, strain kem1, stronger effect = lower value 1.01 | locus YGL227W, strain vid30, stronger effect = lower value 1.02 | locus YGL240W, strain doc1, stronger effect = lower value 1.01 | locus YGL248W, strain PDE1, stronger effect = lower value 1.01 and 1.02 | locus YGL253W, strain hxk2, stronger effect = lower value 1.01 | locus YGR078C, strain PAC10, stronger effect = lower value 1.04 and 1 and 1.02 | locus YGR135W, strain pre9, stronger effect = lower value 1.01 | locus YGR229C, strain SMI1, stronger effect = lower value 1.02 and 1 and 0.999 | locus YGR252W, strain gcn5, stronger effect = lower value 0.969 and 0.983 | locus YHR013C, strain ard1, stronger effect = lower value 1.06 and 1.01 | locus YHR027C, strain rpn1, stronger effect = lower value 1.02 | locus YHR030C, strain SLT2, stronger effect = lower value 1.01 and 0.975 | locus YHR079C, strain IRE1 (second series), stronger effect = lower value 1.03 and 0.989 | locus YHR079C, strain IRE1, stronger effect = lower value 0.975 | locus YHR094C, strain hxt1, stronger effect = lower value 1.02 and 0.997 | locus YHR129C, strain ARP1, stronger effect = lower value 1.01 | locus YHR142W, strain chs7, stronger effect = lower value 1.03 and 1.01 | locus YHR200W, strain rpn10, stronger effect = lower value 1.01 and 0.999 | locus YIL066C, strain RNR3, stronger effect = lower value 1.02 and 1.01 | locus YIL073C, strain SPO22, stronger effect = lower value 1.06 and 1.02 | locus YIL125W, strain kgd1, stronger effect = lower value 0.997 and 1.01 | locus YIR030C, strain dcg1, stronger effect = lower value 1.02 and 0.993 | locus YJL092W, strain hpr5, stronger effect = lower value 1.01 | locus YJL095W, strain BCK1 (second series), stronger effect = lower value 1.02 | locus YJL095W, strain BCK1, stronger effect = lower value 1.03 and 0.988 and 1.01 | locus YJL115W, strain asf1, stronger effect = lower value 1.01 and 1.02 | locus YJL129C, strain trk1, stronger effect = lower value 1.04 and 1.03 | locus YJL134W, strain LCB3, stronger effect = lower value 1.01 | locus YJL154C, strain vps35, stronger effect = lower value 1.02 and 1.01 | locus YJL164C, strain tpk1, stronger effect = lower value 1.01 and 1.02 | locus YJL166W, strain qcr8, stronger effect = lower value 1.02 | locus YJL168C, strain set2, stronger effect = lower value 1.01 and 0.999 | locus YJL187C, strain SWE1 (second series), stronger effect = lower value 1.02 and 1.01 | locus YJL187C, strain SWE1, stronger effect = lower value 1.02 and 1.01 | locus YJR043C, strain POL32, stronger effect = lower value 1.02 and 1 | locus YJR066W, strain TOR1, stronger effect = lower value 0.971
